Reference: PubChem BioAssay (NCI)
Where “and” joins values, the source holds several entries; their conditions need not be identical. Equal entries are not always repeated. About 83,000 compounds went through this panel and 20% of them were active in at least one assay; those are over-represented in the sample as a whole.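 Treatment: one concentration, 48 hours, 96-well format. Scoring: percent growth, with anything below 10 considered active.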 Unmarked numbers belong to inactive results. Calls of active or inactive are those of the source.

Each compound was assayed on MDA-MB-468 breast (assay: NCI-60 one-dose screen, 48 h (100 = growth as untreated, 0 = no growth, -100 = all killed)). Settings: 10 µM unless noted.

Structure (SMILES)	growth
COc1ccc(/C=C(\C#N)n2nnc3c(F)cccc32)cc1	-7.36% (active)
CN1CCN(C(=O)C(C)(C)c2ccc(C(=O)Nc3cn4cc(-c5ccncc5)ccc4n3)cc2)CC1	-16.2% (active)
CCN(CC)C(=O)CCCCCn1c2ccccc2c2c3c(c4c5ccccc5[nH]c4c21)C(=O)N(O)C3=O	51.5%
O=C1CCC(=O)N1C1CCCCC1	97%
COc1cccc(-c2nn(-c3ccccc3)cc2-c2ccnc(NCCCNC(=O)c3ccccc3)c2)c1	15.2%
Oc1c(I)cc(I)cc1CNCCCN(Cc1ccccn1)Cc1ccccn1	-55.7% (active)
O=C(CCl)Nc1cc(O)c2c(c1)C(=O)c1cccc(O)c1C2=O	-55.1% (active)
O=C(NC(=S)NNC(=S)NNc1ccccc1)c1ccccc1	83.7%
CCC(=O)Nc1cc(Nc2cc(NC3CC3)n3ncc(C#N)c3n2)ccc1C	1.64% (active)
C[n+]1ccccc1C[n+]1ccccc1	117%
Nc1c(CNCc2nnn(Cc3ccccc3)c2N)nnn1Cc1ccccc1	100%
COc1cc(OC)c2cc(C(=O)O)c(=O)oc2c1	99.9%
CC(=O)NCCCS(=O)(=O)O	113%
OC(CBr)CCBr (stereo not given)	97.4%
CC[C@@]12C=CCN3CC[C@]4(c5cc(NC(=O)COc6cc(OCC(=O)Nc7cc8c(cc7OC)N(C)[C@H]7[C@@](O)(C(=O)OC)[C@H](OC(C)=O)[C@]9(CC)C=CCN%10CC[C@]87[C@@H]%109)cc7oc(-c8ccccc8)cc(=O)c67)c(OC)cc5N(C)[C@@H]4[C@](O)(C(=O)OC)[C@H]1OC(C)=O)[C@H]32	72%
Cc1ccc2nc(C)c(-c3nnc(SCc4ccc(C#N)cc4)o3)n2c1	87.5%
CC(=O)n1c(-c2ccc(Cl)cc2)nc2c(c1=O)C(c1ccc(Cl)cc1)c1sc3c(Cl)cccc3c1O2 (stereo not given)	5.06% (active)
Nc1nc(N)nc(N2CCCCC2)n1	124%
Cc1cc2nc(CS)[nH]c2cc1C	85.2%
O=C(CSc1nc2sc3c(c2c(=O)n1-c1ccc(Cl)cc1)CCCC3)NNC(=O)Nc1ccc(Cl)c(C(F)(F)F)c1	-42.4% (active)

Structure (SMILES)	growth
CN1CCN(C2=C(Cl)C(=O)c3ccccc3C2=O)CC1	57%
COc1cc(-c2nn(-c3cccc(NC(=O)NCCNS(=O)(=O)c4ccc(Cl)cc4)c3)cc2-c2ccncc2)ccc1Cl	-35.8% (active)
Brc1ccc(Nc2nc(Nc3cnc4ccccc4c3)c3[nH]cnc3n2)cc1	65.5%
O=C(CSc1nnc(-c2ccc(Cl)cc2)n1-c1ccccc1)Nc1cccc(Cl)c1	79.8%
CN1CCN(C(=O)c2ccc(NC(=O)Nc3ccc(-c4nc(N5CCOCC5)c5cccn5n4)cc3)cc2)CC1	-60.7% (active)
O=C(OCc1ccc2cccc(O)c2n1)N1CCN(C(=O)c2cc3cc(F)ccc3[nH]2)CC1	-59.2% (active)
O=C(NNc1nc2cc(F)c(F)cc2n2cccc12)c1cnccn1	17.5%
CCOc1ccc(-c2nonc2NC(=O)c2cccc(C)c2)cc1OCC	2.82% (active)
Clc1cccc(-c2nc(-c3cccs3)no2)c1	3.37% (active)
Cn1cc2c(=O)nc3c(-c4nc5ccccc5[nH]4)n[nH]n3c2n1	83.3%
CCNc1nc(O)c(/C=C2\C=Nc3ncccc32)s1	-34.7% (active)
O=C(Cc1csc2nc(-c3ccc(Cl)cc3)cn12)N/N=C/c1ccccc1O	56.7%
Cc1ccc(Cc2cnc(NC(=O)/C=C/c3cccc(C)c3)s2)cc1	1.34% (active)
O=C(CS)Nc1ccc2ccccc2c1	108%
Cc1c(O)nc(N)[nH]c1=O	105%
Nc1nc(Nc2ccccc2SSc2ccccc2Nc2nc(N)nc(-c3cccs3)n2)nc(-c2ccsc2)n1	115%
Clc1ccc2c(c1)C[C@H]1C[C@@H](c3cccs3)N2O1	106%
CCN(CC)CCCC(CNc1ccnc2cc(Cl)ccc12)c1ccc(Cl)cc1 (stereo not given)	-78.1% (active) and -70.5% (active)
CC(=O)NCNC(C)=O	103%
CSc1[nH]c(=O)ncc1F	98.1%
